Screening results deposited in PubChem BioAssay by National Center for Advancing Translational Sciences (NCATS).
TDP1 inh: blocks human tyrosyl-DNA phosphodiesterase 1; Potency, µM (top dose mostly 130 µM), for the others: top-dose activity change, negative = inhibition, actives largely listed as inhibitors; recombinant TDP1, AlphaScreen DNA substrate cleavage; 350,000 tested, 0.28% active; Q9NUW8; also: nearly all actives have a fitted effect of over 40% in size
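Compounds were preincubated with Tdp1 (1 nM final) for 15 min at room temperature before substrate (15 nM final) started a 5 min reaction; beads (10 ug/ml final) were then added for 10 min before AlphaScreen detection.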
DT40 TDP1 no CPT: qHTS for Inhibitors of human tyrosyl-DNA phosphodiesterase 1 (TDP1): qHTS in cells in absence of CPT; 420,000 tested, 15% active; DT40 Tdp1-/- hTDP1 cells, no CPT, ATP luminescence, 48 h; AID 686978, 2013; Potency, µM (titrated, usually from 46.2 µM), inactives show at the highest dose activity change, negative = growth inhibition, usual class: inhibitors; also: nearly all actives have a fitted effect of over 55% in size
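Chicken DT40 Tdp1-/- cells stably complemented with human TDP1 were seeded at 400 cells/well with DMSO in place of 20 nM camptothecin. After compound pinning, cells grew at least 48 hr at 37 °C; viability read by CellTiter-Glo luminescence.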
RORgamma inh: ROR gamma (mouse) transcription inhibition | Drosophila S2 Gal4-RORgamma UAS-luciferase reporter, 20 h | Potency, µM (titrated, usually from 53.6 µM), for inactives: at the highest dose activity change, negative = inhibition, most hits filed as inhibitors | 310,000 tested, 5.4% active | AID 2551; also: nearly all actives have a fitted effect of over 60% in size
Target sequence (P51450 whole entry, looked up, the tested form may be a part): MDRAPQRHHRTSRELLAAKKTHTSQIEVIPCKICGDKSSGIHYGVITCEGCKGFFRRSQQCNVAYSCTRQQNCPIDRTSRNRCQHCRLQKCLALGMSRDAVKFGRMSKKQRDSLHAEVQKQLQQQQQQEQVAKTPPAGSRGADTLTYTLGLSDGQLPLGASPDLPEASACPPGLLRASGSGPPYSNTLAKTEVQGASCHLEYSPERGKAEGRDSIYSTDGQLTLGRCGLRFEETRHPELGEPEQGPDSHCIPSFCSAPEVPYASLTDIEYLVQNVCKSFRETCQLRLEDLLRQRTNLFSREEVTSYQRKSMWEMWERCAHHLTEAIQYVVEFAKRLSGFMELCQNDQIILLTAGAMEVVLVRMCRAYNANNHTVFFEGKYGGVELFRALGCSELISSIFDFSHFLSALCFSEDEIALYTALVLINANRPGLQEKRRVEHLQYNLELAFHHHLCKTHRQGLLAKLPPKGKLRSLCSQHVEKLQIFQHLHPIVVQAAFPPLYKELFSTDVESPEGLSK
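Luminescence from a UAS-regulated Photinus luciferase reporter in stably transfected Drosophila Schneider cells is measured; decreased signal marks ROR gamma inhibition. Fusion expression is induced by 700 uM copper sulfate for 20 hr.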
Gal4-VP16 FLuc: inhibits Gal4-VP16 luciferase reporter, ROR gamma counter-screen; Drosophila S2 Gal4-VP16 UAS-luciferase, luminescence, 20 h; Potency, µM (series often up to 53.6 µM), for inactives: top-dose activity, negative = inhibition, actives largely listed as inhibitors; 310,000 tested, 3.5% active;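 also: Gal4-VP16 expression switched on by copper sulfate through the metallothionein promoter; nearly all actives have a fitted effect of over 50% in size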
TDP1 cell CPT: DT40-hTDP1 cell growth loss with CPT; chicken DT40 Tdp1-/-;hTDP1 cells + 20 nM CPT, ATP luminescence, 48 h; Potency, µM (series often up to 46.2 µM), for the others: top-dose activity change, negative = growth inhibition, most hits filed as inhibitors; 420,000 tested, 12% active; also: nearly all actives have a fitted effect of over 55% in size
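Chicken DT40 Tdp1-/- cells complemented with human TDP1, 400 cells/well, exposed to compounds plus 20 nM camptothecin for at least 48 h at 37 C; viability read as ATP content by CellTiter-Glo luminescence.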
The depositor's hits bear a star; [ ] = dose if it differs, or a comment. Shown are actives, neighbours in structure and some others; about 19% of the full set was active somewhere. Calls follow the shape of the dose curve; as a rule, active = well fitted curve in the direction sought with a large enough effect; inconclusive = small, poorly fitted or top-dose-only effect, or another doubt; inactive = no such curve, though single readings can be large; an effect the other way counts as inactive or inconclusive. % is scaled to controls: 0 for no effect and ±100 for the full control effect; potency is read from the fitted curve at half-maximal effect.

Results for C=CCNc1nc(N)c(C(=C(C#N)C#N)c2ccc(Br)cc2)s1 ?
TDP1 inh: 3%; DT40 TDP1 no CPT: inconclusive; RORgamma inh: inconclusive; Gal4-VP16 FLuc: inconclusive; TDP1 cell CPT: inconclusive

What do the screens show for `COc1ccc(-c2nc(C#N)c(N3CCc4ccccc4C3)o2)cc1OC`?
TDP1 inh: 4%; DT40 TDP1 no CPT: 13µM*; RORgamma inh: 31%; Gal4-VP16 FLuc: -12%; TDP1 cell CPT: 29µM*

How did COc1cc(OC)nc(Nc2nc(C(N)Cc3ccc(F)cc3)cs2)n1 (centres undefined) do in these assays?
DT40 TDP1 no CPT: 23µM*; TDP1 cell CPT: 21µM*

How did CC(C)(C)c1nnc(NC(=O)c2cc(-c3ccccc3)nc3ccccc23)s1 do in these assays?
TDP1 inh: -4%; DT40 TDP1 no CPT: -30%; RORgamma inh: 5.6µM*; Gal4-VP16 FLuc: 10µM*; TDP1 cell CPT: -7%

How did CCc1nnc(SC(CC)C(=O)Nc2cc(C)ccc2C)c2cc3occc3n12 (centres undefined) do in these assays?
TDP1 inh: -13%; DT40 TDP1 no CPT: 15µM*; TDP1 cell CPT: 18µM*

How did O=C(Nc1ccc(F)cc1)N1CCN(c2ncccn2)CC1 do in these assays?
TDP1 inh: 6%; DT40 TDP1 no CPT: inconclusive; RORgamma inh: 15%; Gal4-VP16 FLuc: -15%; TDP1 cell CPT: 1%

Results for CCN1C(=O)[C@H]2[C@@H](c3ccc(-c4ccc(Cl)c(Cl)c4)cc3)N[C@@](Cc3ccccc3)(C(=O)OC)[C@H]2C1=O ?
TDP1 inh: -2%; DT40 TDP1 no CPT: 15µM*; TDP1 cell CPT: 23µM*

Results for CCc1ccc(C(=O)c2cn(CC(=O)Nc3ccc(F)cc3)c3ccc(F)cc3c2=O)cc1 ?
TDP1 inh: 4%; DT40 TDP1 no CPT: inconclusive; TDP1 cell CPT: inconclusive

What do the screens show for `Cc1c(NC(=O)/C(C#N)=C/c2ccc(-c3ccc(Cl)c(Cl)c3)o2)c(=O)n(-c2ccccc2)n1C`?
TDP1 inh: 2%; DT40 TDP1 no CPT: 13µM*; RORgamma inh: 29%; Gal4-VP16 FLuc: -5%; TDP1 cell CPT: 18µM*

What do the screens show for `COc1ccc(Cc2c(-c3ccccc3)nc3c(C)cc(Br)cn23)c(C)c1`?
DT40 TDP1 no CPT: inconclusive; TDP1 cell CPT: 16µM*

What do the screens show for `O=C(CN1C(=O)C(=O)c2ccccc21)OCN1C(=O)c2ccccc2C1=O`?
TDP1 inh: -3%; DT40 TDP1 no CPT: -8%; RORgamma inh: -17%; Gal4-VP16 FLuc: 3%; TDP1 cell CPT: -5%

What do the screens show for `CCOC(=O)c1c(C)[nH]c(C)c1C(=O)COC(=O)/C=C/c1cccc(Cl)c1`?
TDP1 inh: 3%; DT40 TDP1 no CPT: inconclusive; RORgamma inh: 19%; Gal4-VP16 FLuc: -5%; TDP1 cell CPT: inconclusive

Results for CC1(c2ccc3c(c2)OCO3)NC(=O)N(CC(=O)c2ccc[nH]2)C1=O (centres undefined) ?
TDP1 inh: -10%; DT40 TDP1 no CPT: -21%; TDP1 cell CPT: 3%

Results for O=C(Nc1ccc(-c2noc(CCc3ccccc3)n2)cc1)c1cccnc1 ?
TDP1 inh: 3%; DT40 TDP1 no CPT: 12µM*; RORgamma inh: 5%; Gal4-VP16 FLuc: 5%; TDP1 cell CPT: 18µM*

Results for Brc1ccc(/C=N/Nc2ccccc2)cc1 ?
TDP1 inh: 5%; DT40 TDP1 no CPT: -26%; RORgamma inh: 25%; Gal4-VP16 FLuc: 3%; TDP1 cell CPT: inconclusive

Results for Cc1noc(C)c1CSc1nnnn1-c1ccc(Cl)cc1 ?
TDP1 inh: 6%; DT40 TDP1 no CPT: 15µM*; RORgamma inh: -1%; Gal4-VP16 FLuc: 1%; TDP1 cell CPT: inconclusive

What do the screens show for `Cc1ccc(Cl)c(Cn2cnc3c(cnn3C(C)(C)C)c2=O)c1F`?
TDP1 inh: -5%
